Where “and” joins values, the source holds several entries; their conditions need not be identical. Equal entries are not always repeated. Records with an inconclusive call do not appear. Calls of active or inactive are those of the source. Unless noted, calls follow the shape of the dose curve; as a rule, active = well fitted curve in the direction sought with a large enough effect; inconclusive = small, poorly fitted or top-dose-only effect, or another doubt; inactive = no such curve, though single readings can be large; an effect the other way counts as inactive or inconclusive.
What was measured:
[1] = Cell Viability - BJ (AID 421; calls by dose curve;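 also: potency is read from the fitted curve at half-maximal effect; cells exposed to compound for 40 hours at 37 °C before readout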); settings: BJ fibroblast viability, qHTS
Procedure, shortened: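 Cytotoxicity as drop in intracellular ATP (CellTiter-Glo, 20 min RT) after 40 hr compound exposure of BJ fibroblasts at 37 °C. Titrations scaled between DMSO and 100 uM tamoxifen, Hill-fitted for AC50.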

[2] = Cell Viability - Mesenchymal (AID 546); settings: mesenchymal cells viability, qHTS; series mostly up to 91.7 µM;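 also: cells exposed to compound for 40 hours before reading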
Procedure, shortened: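 Human kidney mesenchymal cells from normal renal glomeruli, 1000 cells/well, rested 5 hr at 37 °C, then treated 40 hr at 37 °C in complete medium. Cellular ATP read by CellTiter-Glo luminescence; AC50 from Hill-equation fits.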

[3] = Cellular Toxicity (caspase-3) HepG2 (AID 654); settings: HepG2 caspase-3 activation, luminescence, 0% = DMSO only, 100% = tamoxifen; series mostly up to 92.2 µM;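 also: cells exposed to compound for 16 hours before reading; 0% = DMSO alone and 100% = caspase signal from 100 µM tamoxifen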
Procedure, shortened: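 HepG2 cells (1500/well) were treated 16 h at 37 °C in complete medium, then caspase 3/7 activity was read by Caspase-Glo luminescence. Data were normalized to DMSO and 100 uM tamoxifen; AC50 came from Hill-equation fits of qHTS concentration-response.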

[4] = Cellular Toxicity (caspase-3) HUV-EC-C (AID 656); settings: HUV-EC-C cells, caspase-3 activation (apoptosis), vehicle = 0, 100 µM tamoxifen = 100%; series mostly up to 92.2 µM
Procedure, shortened: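 Luminescent caspase-3/7 activation (aminoluciferin substrate cleavage) in HUV-EC-C cells after 16 hr compound exposure, 37°C. Signal normalized to DMSO basal and 100 uM tamoxifen as 100%; AC50 from concentration-response fitted with the Hill equation.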

[5] = Cellular Toxicity (caspase-3) BJ (AID 658); settings: BJ fibroblasts, luminescence, normalized: DMSO 0%, staurosporine 100%; series mostly up to 91.7 µM
Procedure, shortened: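 BJ human foreskin fibroblasts, 1000 cells/well, treated 16 hours at 37 °C in complete medium; caspase 3/7 activity by Caspase-Glo luminescence after 1 hr at room temperature. Normalized to DMSO and 10 uM staurosporine; AC50 from Hill fits.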

[6] = Cellular Toxicity (caspase-3) MRC-5 (AID 659); settings: MRC-5 cells, luminescence, normalized: DMSO 0%, 10 µM staurosporine 100%; series mostly up to 91.7 µM
Procedure, shortened: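 MRC-5 human normal lung fibroblasts, 1500 cells/well, treated 16 h at 37 °C in complete medium. Caspase 3/7 measured by Caspase-Glo luminescence after 1 h at room temperature. Normalized to DMSO and 10 uM staurosporine; AC50 from Hill fit.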

[7] = Cellular Toxicity (caspase-3) SK-N-SH (AID 661); settings: SK-N-SH caspase-3 activation, qHTS; series mostly up to 91.7 µM
Procedure, shortened: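 Human SK-N-SH neuroblastoma cells, 1500/well, were exposed to compounds for 16 hours at 37 °C. Caspase-Glo 3/7 luminescence was normalized to DMSO (basal) and 10 uM staurosporine (100%), and AC50 came from a Hill fit.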

[8] = Cellular Toxicity (caspase-3) Hek293 (AID 664); settings: HEK293 caspase-3 activation, DMSO = 0%, 100 µM tamoxifen = 100%; at 92.2 µM (top of the series);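 also: cells exposed to compound for 16 h at 37 °C before readout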
Procedure, shortened: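 HEK293 cells in complete medium treated 16 h at 37 °C, then Caspase-Glo 3/7 luminescence read after 20 min at room temperature. Normalized to DMSO and 100 uM tamoxifen; AC50 from Hill fit of concentration-response.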

[9] = MultiTox-Fluor Cytotoxicity Assay - LYMP1-001 - Dead Cells (AID 946); settings: LYMP1-001 lymphoblastoid cells, dead-cell protease fluorescence; series mostly up to 92.2 µM
Procedure, shortened: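 Cytotoxicity as increased dead-cell protease fluorescence (bis-AAF-R110, 485/520 nm), read 60 min after MultiTox-Fluor reagent. Human lymphoblastoid line exposed 16 h; Hill-fitted AC50, with DMSO as 0% and 15 uM tetraoctylammonium bromide as 100%.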

[10] = Cell Viability - LYMP1-002 - Assay at 16 hr (AID 948); settings: LYMP1-002 lymphoblastoid cell viability; series mostly up to 92.2 µM;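 also: 0% = DMSO alone and full effect = 92 µM tetraoctylammonium bromide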
Procedure, shortened: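 LYMP1-002 human lymphoblastoid cells, 2500/well; 5 hr 37 C; cpd 16 hr 37 C; CellTiter-Glo 30 min RT; luminescence (ATP). Concentration-response, Hill-fit AC50. Pos ctrl tetraoctylammonium bromide.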

[11] = MultiTox-Fluor Cytotoxicity Assay - LYMP1-002 - Live Cells (AID 955); settings: LYMP1-002 lymphoblastoid live-cell protease fluorescence viability; series mostly up to 46.1 µM; also: % is scaled to controls: 0 for no effect and ±100 for the full control effect
Procedure, shortened: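 Human lymphoblastoid LYMP1-002 cells, 2500/well, treated 16 h at 37 C in complete medium. Live-cell protease activity via GF-AFC fluorescence (Ex/Em 405/510) after 60 min reagent incubation; AC50 from Hill fits.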

[12] = MultiTox-Fluor Cytotoxicity Assay - LYMP1-003 - Dead Cells (AID 961); settings: LYMP1-003 lymphoblastoid cells, dead-cell protease fluorescence; series mostly up to 92.2 µM; also: nearly all actives have a fitted effect of over 70% in size
Procedure, shortened: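 Dead-cell protease release, detected as bis-AAF-R110 fluorescence at 485/520 nm, was measured in LYMP1-003 cells after 16 h compound treatment at 37 C. AC50 values came from Hill-modeled qHTS curves normalized to DMSO (0%) and 15 uM tetraoctylammonium bromide (100%).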

[13] = MultiTox-Fluor Cytotoxicity Assay - LYMP1-003 - Live Cells (AID 962); settings: LYMP1-003 lymphoblastoid cells, MultiTox-Fluor live-cell protease fluorescence; series mostly up to 92.2 µM;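 also: 0% = DMSO only and full loss = 92 µM tetraoctylammonium bromide; cytotoxic hits lower the live-cell protease signal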
Procedure, shortened: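 LYMP1-003 lymphoblastoid cells, 2500/well in complete medium, treated 16 h at 37 C; live-cell protease cleavage of GF-AFC read by fluorescence (Ex/Em 405/510) after 60 min reagent; AC50 from Hill fits of concentration-response.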

[14] = Cell Viability - LYMP1-003 - Assay at 24 hr (AID 963); settings: LYMP1-003 lymphoblastoid cell viability; series mostly up to 92.2 µM;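 also: plate controls were DMSO only for no effect and tetraoctylammonium bromide positive control for full effect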
Procedure, shortened: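 Human lymphoblastoid LYMP1-003 cells, 2500/well, treated 24 h at 37 C in complete medium. Viability read as intracellular ATP by CellTiter-Glo luminescence after 30 min at room temperature; AC50 from Hill-equation fits of qHTS concentration-response.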

[15] = Cell Viability - LYMP2-003 (AID 965); settings: LYMP2-003 lymphoblastoid cell viability; series mostly up to 92.2 µM;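 also: cells exposed to compounds for 24 h before reading; 0% = DMSO only and full effect = 92 µM tetraoctylammonium bromide; nearly all actives have a fitted effect of over 50% in size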
Procedure, shortened: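 CellTiter-Glo luminescence (cellular ATP) after 24 h compound exposure at 37 C in complete medium; 2500 cells/well, 5 h settling beforehand. Concentration-response fitted to standard Hill equation for AC50. Tetraoctylammonium bromide served as positive control.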

[16] = Cell Viability - LYMP2-025 (AID 976); settings: LYMP2-025 lymphoblastoid cell viability; series mostly up to 92.2 µM;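 also: plate controls were DMSO only for no effect and tetraoctylammonium bromide control for full effect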
Procedure, shortened: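 Human lymphoblastoid LYMP2-025 cells, 2500/well, exposed 24 h at 37 C in complete medium in 1536-well qHTS. Viability as cellular ATP by CellTiter-Glo luminescence; AC50 from Hill fits of concentration-response data.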

[17] = Cell Viability - LYMP2-016 (AID 984); settings: LYMP2-016 lymphoblastoid cell viability, qHTS; series mostly up to 92.2 µM; also: % is scaled to controls: 0 for no effect and ±100 for the full control effect; nearly all actives have a fitted effect of over 55% in size
Procedure, shortened: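 qHTS, 1536-well: 2500 LYMP2-016 cells/well, 5 hr 37 C, compound added, 24 hr 37 C, CellTiter-Glo 30 min RT, luminescence. Tetraoctylammonium bromide positive control. AC50 via Hill fit.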

[18] = Cell Viability - LYMP2-026 (AID 989); settings: LYMP2-026 lymphoblastoid cell viability, qHTS; series mostly up to 92.2 µM; also: % is scaled to controls: 0 for no effect and ±100 for the full control effect; nearly all actives have a fitted effect of over 50% in size
Procedure, shortened: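 Human lymphoblastoid LYMP2-026 cells, 2500/well, exposed to compound 24 h at 37 C in complete medium. Viability as intracellular ATP by CellTiter-Glo luminescence; AC50 from Hill fits of qHTS concentration-response.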

[19] = qHTS Assay for Identification of Small Molecule Inducers of Hypoxia Response (AID 2120; active = well fitted curve in the direction sought with a large enough effect in the signal ratio, with a control signal flat, not every such curve was filed as active; the % refers to the signal ratio; also: 0% is about no effect); settings: hypoxia response reporter cells, beta-lactamase ratio readout; series mostly up to 104 µM
Procedure, shortened: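 HRE-bla ME-180 cells in Opti-MEM with 0.5% dialyzed FBS, pre-plated 4-5 h, then compound titration for 17 h at 37 degrees Celsius. CCF4 loaded 2.5 h at room temperature; 460/530 nm ratio gave %Activity and AC50 for induction.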

[20] = biological target: Peroxisome proliferator-activated receptor alpha (Homo sapiens) (UniProt Q07869); assay: qHTS assay for small molecule agonists of the peroxisome proliferator-activated receptor alpha (PPARalpha) signaling pathway (AID 651778); settings: PathHunter PPARalpha complementation, chemiluminescence, 6 h; active compounds read high; also: % of control where 0% means no effect
Peroxisome proliferator-activated receptor alpha (Homo sapiens), sequence (Q07869 whole entry, looked up, the tested form may be a part): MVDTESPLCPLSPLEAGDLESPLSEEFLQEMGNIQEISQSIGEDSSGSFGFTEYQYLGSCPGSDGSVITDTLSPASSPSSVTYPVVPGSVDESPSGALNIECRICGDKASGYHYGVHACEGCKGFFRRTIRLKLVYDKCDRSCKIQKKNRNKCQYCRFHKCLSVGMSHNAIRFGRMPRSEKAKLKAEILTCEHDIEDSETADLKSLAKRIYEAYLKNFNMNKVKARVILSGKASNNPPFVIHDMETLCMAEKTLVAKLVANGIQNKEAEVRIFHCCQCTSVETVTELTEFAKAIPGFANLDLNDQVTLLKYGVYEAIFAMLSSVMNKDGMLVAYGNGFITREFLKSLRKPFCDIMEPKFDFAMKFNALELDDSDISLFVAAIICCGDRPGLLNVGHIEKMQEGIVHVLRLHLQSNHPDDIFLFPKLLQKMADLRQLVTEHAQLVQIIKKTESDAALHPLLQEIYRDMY
Procedure, shortened: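 Enzyme-fragment complementation assay in which ligand-bound PPARalpha translocates and forms an active enzyme that generates chemiluminescence. Cells were plated overnight, exposed to compound for 6 hr at 37 C, and then given detection reagent for 60 min at room temperature.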

COc1ccc(C=O)cc1
inactive: Potency [1] > 92 µM | Potency [2] | outcome [3] | outcome [4] | outcome [5] | outcome [6] | Potency [7] | caspase-3 activation [8] 1.65% | outcome [9] | outcome [10] | outcome [11] | Potency [12] | outcome [13] | outcome [14] | Potency [15] | Potency [16] | Potency [17] | Potency [18] | Potency [19] | max response [20] 2.57%

CCCCOC(C)=O
inactive: Potency [1] > 92 µM | Potency [2] | outcome [3] | outcome [4] | outcome [5] | outcome [6] | Potency [7] | caspase-3 activation [8] -0.0829% | outcome [9] | outcome [10] | outcome [11] | Potency [12] | outcome [13] | outcome [14] | Potency [15] | Potency [16] | Potency [17] | Potency [18] | Potency [19] | max response [20] -4.39%

CC(C#N)CCC#N (centres undefined)
inactive: Potency [1] > 92 µM | Potency [2] | outcome [3] | outcome [4] | outcome [5] | outcome [6] | Potency [7] | caspase-3 activation [8] 0.584% | outcome [9] | outcome [10] | outcome [11] | Potency [12] | outcome [13] | outcome [14] | Potency [15] | Potency [16] | Potency [17] | Potency [18] | Potency [19] | max response [20] -3.28%

ClCC(Cl)CCl
inactive: Potency [1] > 92 µM | Potency [2] | outcome [3] | outcome [4] | outcome [5] | outcome [6] | Potency [7] | caspase-3 activation [8] 1.26% | outcome [9] | outcome [10] | outcome [11] | Potency [12] | outcome [13] | outcome [14] | Potency [15] | Potency [16] | Potency [17] | Potency [18] | Potency [19] | max response [20] -4.72% and -1.22%

Nc1ccccc1-c1ccccc1
inactive: Potency [1] > 92 µM | Potency [2] | outcome [3] | outcome [4] | outcome [5] | outcome [6] | Potency [7] | caspase-3 activation [8] 1.72% | outcome [9] | outcome [10] | outcome [11] | Potency [12] | outcome [13] | outcome [14] | Potency [15] | Potency [16] | Potency [17] | Potency [18] | Potency [19] | max response [20] -2.98%

CCCCC(=O)Cl
inactive: Potency [1] > 92 µM | Potency [2] | outcome [3] | outcome [4] | outcome [5] | outcome [6] | Potency [7] | caspase-3 activation [8] -0.249% | outcome [9] | outcome [10] | outcome [11] | Potency [12] | outcome [13] | outcome [14] | Potency [15] | Potency [16] | Potency [17] | Potency [18] | Potency [19] | max response [20] -8.92%

CCCCCCCCCCCOC(=O)c1ccccc1C(=O)OCCCCCCCCCCC
inactive: Potency [1] > 92 µM | Potency [2] | outcome [3] | outcome [4] | outcome [5] | outcome [6] | Potency [7] | outcome [9] | outcome [10] | outcome [11] | Potency [12] | outcome [13] | outcome [14] | Potency [15] | Potency [16] | Potency [17] | Potency [18] | Potency [19] | max response [20] 0.22%
